Records with an inconclusive call do not appear. Active and inactive are the calls of the source. Calls follow the shape of the dose curve; as a rule, active = well fitted curve in the direction sought with a large enough effect; inconclusive = small, poorly fitted or top-dose-only effect, or another doubt; inactive = no such curve, though single readings can be large; an effect the other way counts as inactive or inconclusive.
How the values were obtained:
[1] = qHTS of pediatric cancer cell lines to identify multiple opportunities for drug repurposing: Primary screen for SK-N-MC cells (AID 1347093); settings: SK-N-MC viability, CellTiter-Glo luminescence, 48 h; series mostly up to 46 µM; also: potency is read from the fitted curve at half-maximal effect;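 as to activity change, negative = cytotoxic: plate controls were DMSO neutral control for no effect and bortezomib for full effect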
How it was run: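 Metabolically active cells were quantified by ATP-dependent luminescence (CellTiter-Glo, 15 min at room temperature) following 48 h treatment. Cells had been plated at 500-1,000 per well and settled for 5 h beforehand.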

[2] = qHTS of pediatric cancer cell lines to identify multiple opportunities for drug repurposing: Primary screen for BT-37 cells (AID 1347094); settings: BT-37 viability, CellTiter-Glo luminescence, 48 h; series mostly up to 57.3 µM; also: potency is read from the fitted curve at half-maximal effect;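 as to activity change, negative = cytotoxic: plate controls were DMSO for no effect and bortezomib for full effect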
How it was run: (§1)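 Following a 5-hour attachment period, cells at 500-1,000/well received compounds and were cultured for 48 hours. CellTiter-Glo was added and luminescence read to estimate viable, metabolically active cells.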

[3] = qHTS of pediatric cancer cell lines to identify multiple opportunities for drug repurposing: Primary screen for NB-EBc1 cells (AID 1347095); settings: NB-EBc1 neuroblastoma viability, CellTiter-Glo luminescence, 48 h; series mostly up to 46 µM; also: potency is read from the fitted curve at half-maximal effect;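 as to activity change, negative = cytotoxic: plate controls were DMSO neutral control for no effect and bortezomib for full effect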
How it was run: as §1

[4] = qHTS of pediatric cancer cell lines to identify multiple opportunities for drug repurposing: Primary screen for U-2 OS cells (AID 1347096); settings: U-2 OS viability, CellTiter-Glo luminescence, 48 h; series mostly up to 46 µM;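 also: plate controls were DMSO wells for no effect and bortezomib positive control wells for full effect; nearly all actives have a fitted effect of over 50% in size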
How it was run: (§2)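 Cells (500-1,000/well) rested 5 h, then received compounds for 48 h; metabolically active cells were measured by CellTiter-Glo luminescence. Final concentrations spanned up to 46 µM (MIPE, 11-point) or 0.59 nM-46 µM (NPC, 8-point) in primary screens, 11-point in follow-ups.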

[5] = qHTS of pediatric cancer cell lines to identify multiple opportunities for drug repurposing: Primary screen for Saos-2 cells (AID 1347097); settings: Saos-2 viability, CellTiter-Glo ATP luminescence, 48 h; series mostly up to 46 µM; also: nearly all actives have a fitted effect of over 40% in size; also: potency is read from the fitted curve at half-maximal effect; as to activity change, negative = cytotoxic: % is scaled to controls: 0 for no effect and ±100 for the full control effect
How it was run: as §1

[6] = qHTS of pediatric cancer cell lines to identify multiple opportunities for drug repurposing: Primary screen for SK-N-SH cells (AID 1347098); settings: SK-N-SH viability, CellTiter-Glo luminescence, 48 h; series mostly up to 57 µM; also: nearly all actives have a fitted effect of over 65% in size; also: potency is read from the fitted curve at half-maximal effect;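 as to activity change, negative = cytotoxic: DMSO served as neutral control and bortezomib at 2.3 µM as positive control; % is scaled to controls: 0 for no effect and ±100 for the full control effect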
How it was run: as §2

[7] = qHTS of pediatric cancer cell lines to identify multiple opportunities for drug repurposing: Primary screen for NB1643 cells (AID 1347099); settings: NB1643 neuroblastoma viability, CellTiter-Glo luminescence, 48 h; series mostly up to 46 µM;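 also: plate controls were DMSO neutral control for no effect and bortezomib positive control for full effect; nearly all actives have a fitted effect of over 50% in size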
How it was run: as §1

[8] = qHTS of pediatric cancer cell lines to identify multiple opportunities for drug repurposing: Primary screen for LAN-5 cells (AID 1347100); settings: LAN-5 neuroblastoma viability, CellTiter-Glo luminescence, 48 h; series mostly up to 46 µM; also: potency is read from the fitted curve at half-maximal effect;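 as to activity change, negative = cytotoxic: plate controls were DMSO neutral control for no effect and bortezomib positive control for full effect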
How it was run: as §2

[9] = qHTS of pediatric cancer cell lines to identify multiple opportunities for drug repurposing: Primary screen for BT-12 cells (AID 1347101); settings: BT-12 viability, CellTiter-Glo luminescence, 48 h; series mostly up to 57.3 µM; also: nearly all actives have a fitted effect of over 25% in size; also: potency is read from the fitted curve at half-maximal effect;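 as to activity change, negative = cytotoxic: plate controls were DMSO for no effect and bortezomib positive control for full effect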
How it was run: as §2

[10] = qHTS of pediatric cancer cell lines to identify multiple opportunities for drug repurposing: Primary screen for Rh18 cells (AID 1347102); settings: Rh18 rhabdomyosarcoma viability, CellTiter-Glo luminescence, 48 h; series mostly up to 46 µM; also: % is scaled to controls: 0 for no effect and ±100 for the full control effect; nearly all actives have a fitted effect of over 65% in size
How it was run: as §2

Cc1cccc(C)c1NC(=O)C(C)N (centres undefined)
inactive: Potency [1] | Potency [2] | Potency [3] | Potency [4] | Potency [5] | Potency [6] | Potency [7] | Potency [8] | Potency [9] | Potency [10]

NC(=O)N1c2ccccc2C=Cc2ccccc21
inactive: Potency [1] | Potency [2] | Potency [3] | Potency [4] | Potency [5] | Potency [6] | Potency [7] | Potency [8] | Potency [9] | Potency [10]

NC(Cc1ccc(Cl)cc1)C(=O)O (centres undefined)
inactive: activity change, negative = cytotoxic [1] -1.75% [at 0.597 µM] | activity change, negative = cytotoxic [2] 9.97% [at 0.745 µM] | activity change, negative = cytotoxic [3] 23.4% [at 0.597 µM] | activity change, negative = cytotoxic [4] 18.1% [at 0.597 µM] | activity change, negative = cytotoxic [5] 1.27% [at 0.597 µM] | activity change, negative = cytotoxic [6] -6.57% [at 0.741 µM] | activity change, negative = cytotoxic [7] 9.7% [at 0.597 µM] | activity change, negative = cytotoxic [8] 0.0057% [at 0.597 µM] | activity change, negative = cytotoxic [9] 7.02% [at 0.745 µM] | activity change, negative = cytotoxic [10] 15.1% [at 0.597 µM]

COc1ccc([C@@H]2Sc3ccccc3N(CCN(C)C)C(=O)[C@@H]2OC(C)=O)cc1
inactive: Potency [1] | Potency [2] | Potency [3] | Potency [4] | Potency [5] | Potency [6] | Potency [7] | Potency [8] | Potency [9] | Potency [10]

CCN(CC)CCNC(=O)c1ccc(NC(C)=O)cc1
inactive: Potency [1] | Potency [2] | Potency [3] | Potency [4] | Potency [5] | Potency [6] | Potency [7] | Potency [8] | Potency [9] | Potency [10]

NC/C=C/C(=O)O
inactive: Potency [1] | Potency [2] | Potency [3] | Potency [4] | Potency [5] | Potency [6] | Potency [7] | Potency [8] | Potency [9] | Potency [10]

CN(C)C(=O)Oc1cccc([N+](C)(C)C)c1
inactive: Potency [1] | Potency [2] | Potency [3] | Potency [4] | Potency [5] | Potency [6] | Potency [7] | Potency [8] | Potency [9] | Potency [10]

CC(=O)Oc1cc(C(C)C)c(OCCN(C)C)cc1C
inactive: Potency [1] | Potency [2] | Potency [3] | Potency [4] | Potency [6] | Potency [7] | Potency [8] | Potency [9] | Potency [10]

N[C@@H](COP(=O)(O)O)C(=O)O
inactive: Potency [1] | Potency [2] | Potency [3] | Potency [4] | Potency [6] | Potency [7] | Potency [8] | Potency [9] | Potency [10]

CN1CCN(C2=Nc3ccccc3Oc3ccc(Cl)cc32)CC1
inactive: Potency [1] | Potency [3] | Potency [4] | Potency [6] | Potency [7] | Potency [8] | Potency [10]

Cc1cc(C)c(/C=C2\C(=O)Nc3ccccc32)[nH]1
inactive: Potency [2] | Potency [3] | Potency [4] | Potency [6] | Potency [7] | Potency [8] | Potency [9] | Potency [10]
active: Potency [1] 18.8 µM

NC(N)=N/N=C/c1c(Cl)cccc1Cl
inactive: Potency [1] | Potency [2] | Potency [3] | Potency [4] | Potency [5] | Potency [7] | Potency [8] | Potency [10]

Nc1nc(N)c2nc(-c3ccccc3)c(N)nc2n1
inactive: Potency [7] | Potency [10]
active: Potency [1] 0.531 µM | Potency [2] 13.8 µM | Potency [3] 8.41 µM | Potency [8] 13.3 µM | Potency [9] 13.8 µM

CN(C)CCCN1c2ccccc2Sc2ccccc21
inactive: Potency [1] | Potency [4] | Potency [7] | Potency [8]

CN(C(=O)CCCOc1ccc2[nH]c(=O)ccc2c1)C1CCCCC1
inactive: Potency [1] | Potency [2] | Potency [3] | Potency [4] | Potency [6] | Potency [7] | Potency [8] | Potency [10]

O=C(O)CN(CCN(CC(=O)O)CC(=O)O)CCN(CC(=O)O)CC(=O)O
inactive: Potency [1] | Potency [3] | Potency [4] | Potency [5] | Potency [6] | Potency [7] | Potency [9] | Potency [10]

CN(C)CC/C=C1\c2ccccc2COc2ccccc21
inactive: Potency [1] | Potency [2] | Potency [3] | Potency [4] | Potency [7] | Potency [8]

NC(N)=NC(=O)Cc1c(Cl)cccc1Cl
inactive: Potency [1] | Potency [2] | Potency [4] | Potency [5] | Potency [6] | Potency [7] | Potency [8] | Potency [10]

O=C1NCN(c2ccccc2)C12CCN(CCCC(c1ccc(F)cc1)c1ccc(F)cc1)CC2
active: Potency [1] 16.8 µM | Potency [5] 13.3 µM | Potency [6] 13.7 µM | Potency [9] 13.8 µM
inactive: Potency [7]

CC(C)(Oc1ccc(CCNC(=O)c2ccc(Cl)cc2)cc1)C(=O)O
inactive: Potency [1] | Potency [2] | Potency [3] | Potency [4] | Potency [6] | Potency [7] | Potency [8] | Potency [9] | Potency [10]

O=C(O)CP(=O)(O)O
inactive: Potency [1] | Potency [2] | Potency [3] | Potency [4] | Potency [5] | Potency [7] | Potency [8] | Potency [9] | Potency [10]

COc1cc(C(=O)OCCCN2CCCN(CCCOC(=O)c3cc(OC)c(OC)c(OC)c3)CC2)cc(OC)c1OC
inactive: Potency [1] | Potency [3] | Potency [4] | Potency [5] | Potency [6] | Potency [7] | Potency [10]

CC(C)(C)c1ccc(C(=O)CCCN2CCC(OC(c3ccccc3)c3ccccc3)CC2)cc1
active: Potency [1] 21.1 µM | Potency [2] 27.6 µM | Potency [5] 26.6 µM | Potency [9] 19.5 µM
inactive: Potency [6]

COc1cc2c(cc1OC)-c1cc(=Nc3c(C)cc(C)cc3C)n(C)c(=O)n1CC2
active: Potency [1] 4.22 µM
inactive: Potency [4] | Potency [10]

COc1cc(Cc2cnc(N)nc2N)cc(OC)c1OC
inactive: Potency [2] | Potency [3] | Potency [4] | Potency [5] | Potency [6] | Potency [7] | Potency [8] | Potency [9] | Potency [10]

OCCN1CCN(CCCN2c3ccccc3C=Cc3ccccc32)CC1
inactive: Potency [1] | Potency [2] | Potency [3] | Potency [4] | Potency [5] | Potency [7] | Potency [8] | Potency [9] | Potency [10]
